# Data: PubChem BioAssay
# Activity calls are given as the source filed them.
# What was measured:
# [1] = binders of probe aFSTL3 on microarray, primary screen, stem cell growth factor project, biochemical, small-molecule microarray, fluorescence 635/667 (AID 1064); details: higher = more signal;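 also: measures binding of the biotinylated anti-FSTL3 antibody to printed compounds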
# [2] = binders from COS7 lysate, DM2A8 probe, primary screen, torsin A project, cell lysate, small-molecule microarray, fluorescence 635/667 (AID 1065); details: higher = more signal, COS7 lysate expressing mutant human TOR1A
# [3] = binders of probe aFGF2 on microarray, primary screen, stem cell growth factor project, biochemical, small-molecule microarray, fluorescence 635/667 (AID 1067); details: higher = more signal;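 also: measures binding of biotinylated aFGF2 protein to printed compounds on slides; z-score merges feature fluorescence and signal-to-noise across triplicate slides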
# [4] = binders of probe aFGF10 on microarray, primary screen, stem cell growth factor project, biochemical, small-molecule microarray, fluorescence 635/667 (AID 1071); details: higher = more signal;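 also: score merges 667 nm spot intensity and signal to noise from triplicate slides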
# [5] = target: Neurogenic locus notch homolog protein 2 (Homo sapiens) (UniProt Q04721); experiment: Notch2 binders on small-molecule microarrays, primary screen, biochemical, small-molecule microarray, 635 nm fluorescence, stem cell growth factors (AID 1073); details: Notch2 binding, higher = more signal
# [6] = target: Pro-neuregulin-1, membrane-bound isoform (Homo sapiens) (UniProt Q02297); experiment: NRG1 binders on small-molecule microarrays, primary screen, psychiatric disease protein project, biochemical, small-molecule microarray, fluorescence 635/667 (AID 1075); details: NRG1 binding, 635 nm fluorescence, higher = more signal;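 also: score combines 667 nm spot fluorescence with signal to noise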
# [7] = test system: Neuregulin-1 EGF-like domain; experiment: binders of neuregulin-1 EGF-like domain, primary screen, biochemical, small-molecule microarray, 635 nm fluorescence (AID 1081); details: small-molecule microarray binding, higher = more signal;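 also: binding of the protein to compounds printed on small-molecule microarray slides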
# [8] = FRG1 promoter luciferase signal modulators, primary screen, FRG1 inhibition for FSHD, cell-based, C2C12 myotubes, firefly/Renilla luciferase, luminescence (AID 1084); details: higher = more signal, called active from +8 up or from −8 down
# [9] = binders of probe aFST on microarray, primary screen, stem cell growth factor project, biochemical, small-molecule microarray, fluorescence 635/667 (AID 1086); details: higher = more signal;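 also: score merges 667 nm fluorescence with signal-to-noise of each printed compound spot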
# [10] = binders of probe aHhip on microarray, primary screen, stem cell growth factor project, biochemical, small-molecule microarray, fluorescence 635/667 (AID 1087); details: higher = more signal;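 also: score merges spot fluorescence at 667nm with spot signal to noise ratio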
# [11] = test system: PRMT1 (protein arginine N-methyltransferase 1); experiment: PRMT1 binders on small-molecule microarrays, primary screen, biochemical, small-molecule microarray, 635 nm fluorescence (AID 1088); details: small-molecule microarray binding, higher = more signal;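 also: binding of Prmt1 protein to compounds spotted on small-molecule microarray slides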
# [12] = yeast growth modulation, basal conditions, primary screen, YJM789 clinical isolate, OD600, 24 h (AID 1089);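 also: growth of clinical yeast isolate S. cerevisiae YJM 789 seeded 1000 cells per well; test concentration not given here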; details: S. cerevisiae YJM789 growth, higher = more signal, called active from +8 up or from −8 down
# [13] = fission yeast growth modulation, primary screen, strain 972, OD600, 24 h, no modulator (AID 1090);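 also: basal condition with compound alone and no growth modifier present; test concentration not given here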; details: S. pombe 972 growth, higher = more signal, called active from +8 up or from −8 down
# [14] = S. cerevisiae growth modulation with rapamycin, primary screen, strain BY4716, OD600, 96 h (AID 1091); details: higher = more signal, called active from +8 up or from −8 down; also: test concentration not given here
# [15] = target: Torsin-1A-interacting protein 2 (Homo sapiens) (UniProt Q8NFQ8); experiment: LULL1 binders on small-molecule microarray, primary screen, cell lysate, human LULL1 lysate, 635/667 nm fluorescence (AID 1092); details: hLULL1 lysate binding, 635 nm fluorescence, higher = more signal;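 also: probe is lysate of COS7 cells overexpressing human LULL1; score merges per-feature 667 nm fluorescence with signal-to-noise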
# [16] = E. coli growth modulation, two-sided OD650, primary screen, E. coli filamentation project, strain DRC41, 24 h (AID 1093); details: OD650, 24 h, higher = more signal, called active from +8 up or from −8 down;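 also: MC1000 strain lacking acrAB efflux and sulA so SOS filamentation is blocked; test concentration not given here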
# [17] = small-molecule microarray binders of probe aLefty2, primary screen, biochemical, biotinylated probe, 635/667 nm fluorescence (AID 1094); details: higher = more signal;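 also: score merges spot fluorescence near 667 nm with spot signal-to-noise ratio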
# [18] = test system: Noggin (protein binding on small-molecule microarray); experiment: Noggin binders on small-molecule microarray, primary screen, biochemical, 635/667 nm fluorescence (AID 1095); details: 635 nm fluorescence, higher = more signal;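 also: score merges 667 nm feature fluorescence with signal to noise over triplicate slides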
# [19] = target: Neurogenic locus notch homolog protein 3 (Homo sapiens) (UniProt Q9UM47); experiment: NOTCH3 binders on small-molecule microarray, primary screen, biochemical, 635/667 nm fluorescence (AID 1096); details: NOTCH3 binding, 635 nm fluorescence, higher = more signal
# [20] = small-molecule microarray binders of probe aEGFR, primary screen, biochemical, biotinylated probe, 635/667 nm fluorescence (AID 1097); details: higher = more signal;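 also: probe is a biotinylated anti-EGFR antibody binding compounds printed on slides; score combines fluorescence near 667 nm and signal to noise of each spot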
# Pro-neuregulin-1, membrane-bound isoform (Homo sapiens), sequence (Q02297 whole entry, looked up, the tested form may be a part, canonical isoform): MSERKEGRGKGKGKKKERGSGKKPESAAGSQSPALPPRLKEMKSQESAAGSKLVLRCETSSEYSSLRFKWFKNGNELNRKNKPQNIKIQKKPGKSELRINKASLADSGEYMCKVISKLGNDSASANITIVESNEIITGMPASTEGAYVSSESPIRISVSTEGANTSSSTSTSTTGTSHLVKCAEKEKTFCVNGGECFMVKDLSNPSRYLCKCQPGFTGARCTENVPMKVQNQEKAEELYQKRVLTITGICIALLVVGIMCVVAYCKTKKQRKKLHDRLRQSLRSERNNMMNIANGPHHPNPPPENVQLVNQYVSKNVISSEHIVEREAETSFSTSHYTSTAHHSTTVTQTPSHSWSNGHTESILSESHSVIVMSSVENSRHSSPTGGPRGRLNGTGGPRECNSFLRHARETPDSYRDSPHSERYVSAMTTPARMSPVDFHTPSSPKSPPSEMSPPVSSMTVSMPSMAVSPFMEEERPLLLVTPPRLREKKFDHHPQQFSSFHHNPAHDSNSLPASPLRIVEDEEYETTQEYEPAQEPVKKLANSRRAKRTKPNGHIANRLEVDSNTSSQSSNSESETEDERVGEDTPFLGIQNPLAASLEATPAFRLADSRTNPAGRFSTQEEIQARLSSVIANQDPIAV
# Torsin-1A-interacting protein 2 (Homo sapiens), sequence (Q8NFQ8 whole entry, looked up): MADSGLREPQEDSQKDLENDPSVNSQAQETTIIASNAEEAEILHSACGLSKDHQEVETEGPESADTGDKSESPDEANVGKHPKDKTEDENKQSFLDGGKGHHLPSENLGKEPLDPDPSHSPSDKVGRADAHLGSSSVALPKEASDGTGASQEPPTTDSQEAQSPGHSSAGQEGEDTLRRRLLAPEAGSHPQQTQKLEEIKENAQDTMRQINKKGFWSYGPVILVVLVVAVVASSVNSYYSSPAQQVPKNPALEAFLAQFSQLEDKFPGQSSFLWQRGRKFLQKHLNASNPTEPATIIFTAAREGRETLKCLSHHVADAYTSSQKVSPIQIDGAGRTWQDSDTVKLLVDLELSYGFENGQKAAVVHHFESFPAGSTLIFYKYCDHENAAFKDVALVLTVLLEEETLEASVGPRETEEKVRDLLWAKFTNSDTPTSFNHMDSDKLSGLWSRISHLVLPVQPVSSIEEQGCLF
# Neurogenic locus notch homolog protein 3 (Homo sapiens), sequence (Q9UM47 whole entry, looked up): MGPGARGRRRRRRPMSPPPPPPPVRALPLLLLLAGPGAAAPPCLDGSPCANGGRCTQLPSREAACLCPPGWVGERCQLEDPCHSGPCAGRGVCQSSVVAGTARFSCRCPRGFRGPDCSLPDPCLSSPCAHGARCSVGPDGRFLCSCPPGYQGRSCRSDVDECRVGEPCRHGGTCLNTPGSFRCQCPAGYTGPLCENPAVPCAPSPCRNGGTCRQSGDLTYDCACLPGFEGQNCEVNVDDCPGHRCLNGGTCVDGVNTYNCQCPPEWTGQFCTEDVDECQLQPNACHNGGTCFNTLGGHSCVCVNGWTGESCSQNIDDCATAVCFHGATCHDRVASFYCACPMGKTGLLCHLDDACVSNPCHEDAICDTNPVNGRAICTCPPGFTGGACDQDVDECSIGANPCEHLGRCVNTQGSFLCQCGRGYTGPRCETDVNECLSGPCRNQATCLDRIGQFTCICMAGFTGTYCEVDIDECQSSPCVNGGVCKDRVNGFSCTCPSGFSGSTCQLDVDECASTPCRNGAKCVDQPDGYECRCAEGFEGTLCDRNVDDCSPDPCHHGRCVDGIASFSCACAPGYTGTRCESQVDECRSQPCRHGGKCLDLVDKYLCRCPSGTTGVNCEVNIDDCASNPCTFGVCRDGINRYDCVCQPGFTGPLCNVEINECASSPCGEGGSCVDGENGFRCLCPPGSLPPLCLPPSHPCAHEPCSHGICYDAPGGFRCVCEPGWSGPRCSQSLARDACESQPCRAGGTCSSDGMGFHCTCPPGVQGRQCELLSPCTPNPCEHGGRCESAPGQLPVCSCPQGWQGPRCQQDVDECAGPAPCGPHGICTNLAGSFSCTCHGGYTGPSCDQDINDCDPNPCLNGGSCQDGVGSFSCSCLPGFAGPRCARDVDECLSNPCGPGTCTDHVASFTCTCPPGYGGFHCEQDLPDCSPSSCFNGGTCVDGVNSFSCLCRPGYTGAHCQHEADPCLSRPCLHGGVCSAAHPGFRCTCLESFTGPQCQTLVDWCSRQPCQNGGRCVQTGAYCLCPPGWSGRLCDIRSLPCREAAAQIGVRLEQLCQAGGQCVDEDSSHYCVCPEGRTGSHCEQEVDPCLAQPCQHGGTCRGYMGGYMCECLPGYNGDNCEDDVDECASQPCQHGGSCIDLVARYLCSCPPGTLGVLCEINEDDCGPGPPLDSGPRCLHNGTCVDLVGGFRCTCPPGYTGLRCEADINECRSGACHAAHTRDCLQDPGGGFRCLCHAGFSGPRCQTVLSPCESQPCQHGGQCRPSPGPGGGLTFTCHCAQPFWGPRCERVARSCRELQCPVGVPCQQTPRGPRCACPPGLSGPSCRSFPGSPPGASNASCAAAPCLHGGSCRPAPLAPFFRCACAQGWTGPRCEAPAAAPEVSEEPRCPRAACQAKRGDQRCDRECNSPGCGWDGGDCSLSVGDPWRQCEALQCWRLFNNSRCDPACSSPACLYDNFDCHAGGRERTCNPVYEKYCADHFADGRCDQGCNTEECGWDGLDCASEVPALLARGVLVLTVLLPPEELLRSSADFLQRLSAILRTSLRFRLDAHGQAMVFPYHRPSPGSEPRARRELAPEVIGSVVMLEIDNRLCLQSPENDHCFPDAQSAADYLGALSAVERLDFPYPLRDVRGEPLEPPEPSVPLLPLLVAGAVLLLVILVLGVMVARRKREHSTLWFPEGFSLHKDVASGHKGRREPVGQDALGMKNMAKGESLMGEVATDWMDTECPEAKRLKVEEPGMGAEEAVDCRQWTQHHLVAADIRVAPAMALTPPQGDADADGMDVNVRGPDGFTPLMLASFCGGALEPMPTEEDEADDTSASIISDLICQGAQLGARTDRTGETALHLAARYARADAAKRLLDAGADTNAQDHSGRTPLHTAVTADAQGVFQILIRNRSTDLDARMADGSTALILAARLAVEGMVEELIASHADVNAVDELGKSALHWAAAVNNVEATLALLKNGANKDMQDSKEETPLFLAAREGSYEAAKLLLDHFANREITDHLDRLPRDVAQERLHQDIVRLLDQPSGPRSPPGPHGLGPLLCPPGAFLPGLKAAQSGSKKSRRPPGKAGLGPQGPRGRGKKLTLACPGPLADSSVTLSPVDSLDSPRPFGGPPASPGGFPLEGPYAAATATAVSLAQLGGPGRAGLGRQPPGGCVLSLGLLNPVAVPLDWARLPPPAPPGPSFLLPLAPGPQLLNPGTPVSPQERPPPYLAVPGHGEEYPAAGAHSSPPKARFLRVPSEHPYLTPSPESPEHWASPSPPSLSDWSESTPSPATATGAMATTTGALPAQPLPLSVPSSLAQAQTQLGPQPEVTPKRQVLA
Compound,composite z-score [1],composite z-score [2],composite z-score [3],composite z-score [4],composite z-score [5],composite z-score [6],composite z-score [7],z-score [8],composite z-score [9],composite z-score [10],composite z-score [11],z-score [12],z-score [13],z-score [14],composite z-score [15],z-score [16],composite z-score [17],composite z-score [18],composite z-score [19],composite z-score [20]
CCCCC(O)C1C=CC2C(=O)N(c3ccccc3)C(=O)C2N1Nc1ccc(C(C)C)cc1 (stereo not given),-0.158,-0.534,0.0662,0.47,1.44,1.85,0.697,-0.875 (inactive),1.13,-0.217,1.37,0.603 (inactive),-0.582 (inactive),0.0624 (inactive),3.01,-1.32 (inactive),-0.122,0.49,1.03,-0.067
CCCCO[C@H]1C[C@H]2C(I)=C[C@@H]1C(=O)[C@]21CO1,-0.329,0.823,-0.0706,0.0657,-0.361,-0.149,-0.44,1.43 (inactive),-0.323,-0.236,-0.429,-1.88 (inactive),-4.81 (inactive),-1.68 (inactive),-1.03,-1.25 (inactive),-0.126,0.359,0.0532,-0.19
CC(CO)N1C(=O)[C@@H]2[C@H]3C(=O)OCC=C[C@H]3OC23C=CCN(Cc2ccccc2)C(=O)[C@@H]13 (stereo not given in full),0.0457,-0.31,-0.166,-0.166,-0.374,-0.622,0.307,-0.282 (inactive),-0.531,0.12,-1.28,-0.163 (inactive),-0.528 (inactive),-1.45 (inactive),1.41,2.31 (inactive),-0.219,-0.662,0.0095,-0.206
C=CCC(OC(C)=O)[C@@H]1[C@@H](N(Cc2ccc(-c3cccc(C(F)(F)F)c3)o2)C(=O)c2ccc(-c3ccccc3)cc2)c2cc(OCCCO)ccc2N1C(=O)c1ccc2ccccc2n1 (stereo not given in full),-0.0375,-0.246,-0.0266,0.306,0.0588,0.0617,-0.385,-0.379 (inactive),0.77,-0.0237,-1.08,0.672 (inactive),0.789 (inactive),0.847 (inactive),-0.244,-0.656 (inactive),-0.0063,-0.0955,0.0478,-0.0656
C=CC[C@]1(C(=O)O)COC(c2ccc(OCCCO)cc2)=N1,-0.151,0.273,-0.0538,-0.114,0.675,1.79,1.07,0.519 (inactive),0.403,-0.249,0.262,-0.396 (inactive),-0.636 (inactive),-0.581 (inactive),3.36,-0.204 (inactive),-0.0784,0.253,0.0614,-0.0828
CC(=O)NCCCC[C@@H]1NC(=O)[C@H]2C[C@@H](C(=O)NCCCC[N+](C)(C)C)[C@@H](c3cccc(OCCO)c3)N2C1=O,-0.188,1.86,-0.0319,1.23,0.165,0.4,1.14,0.647 (inactive),0.593,0.24,1.41,-0.369 (inactive),-1.27 (inactive),-1.92 (inactive),1.97,1.08 (inactive),0.0503,1.81,1.01,0.162
C=C(/C(=C/C[C@H](OC(=O)c1ccncc1)c1ccc(CO)o1)c1cc(C(=O)OC)ccc1OC)C(C)C,-0.259,0.816,-0.0097,1.08,0.238,0.928,1.23,-0.918 (inactive),0.201,0.113,1.44,-0.0096 (inactive),-0.515 (inactive),-0.38 (inactive),1.6,0.425 (inactive),-0.116,0.424,1.02,-0.0902
CC(C)N1CC=CC23O[C@@H]4C=CCOC(=O)[C@@H]4[C@H]2C(=O)N(CCCO)[C@@H]3C1=O (stereo not given in full),0.645,1.64,-0.188,0.425,-0.671,1.57,1.58,-0.385 (inactive),-0.436,-0.16,0.943,-1.46 (inactive),-2.28 (inactive),-1.58 (inactive),2.41,2.67 (inactive),-0.178,0.927,-0.145,-0.178
O=C1O[C@H](c2ccccc2)[C@H](c2ccccc2)N2[C@H]1[C@@H](C(=O)Nc1nc3ccccc3s1)[C@]1(C(=O)Nc3ccc(C#CC4(O)CCCCCC4)cc31)[C@H]2c1ccccc1OCCO,-0.411,0.0728,-0.048,1.05,1.23,0.77,1.07,0.435 (inactive),0.492,-0.0994,1.54,1.87 (inactive),1.91 (inactive),3.32 (inactive),3.08,0.149 (inactive),-0.118,0.971,1.06,-0.0564
CCOC(=O)c1ccc(NC(=O)O[C@H]2[C@H](OC(=O)Nc3ccc4c(c3)OCO4)[C@H](OC(=O)Nc3ccc4c(c3)OCO4)[C@@H](OC)O[C@@H]2CO)cc1,0.237,0.807,0.129,1.14,1.59,0.898,1.3,1.08 (inactive),0.792,0.28,1.54,1.21 (inactive),1.57 (inactive),6.12 (inactive),3.1,0.62 (inactive),0.17,1.34,1.06,0.251
